# Pf growth 96h: Primary qHTS for delayed death inhibitors of the malarial parasite plastid, 96 hour incubation; AID 504834, 2011; hit rate 6.9% among 320,000; P. falciparum luciferase reporter growth, 96 h; Potency, µM (top dose mostly 28.7 µM), for the others: at the top dose activity change, negative = inhibition, usual class: inhibitors; further: potency means the concentration at half of the fitted maximal effect; on the % scale 0 is the no-effect control and ±100 the full control effect
#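 Infected RBCs, 2% Hct / 0.05% parasitemia final; luciferase-reporter P. falciparum; cpd 96 h, 37 C, 5% CO2; luciferase detection reagent; luminescence.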
# Shiga toxin inh: A qHTS for Small Molecule Inhibitors of Shiga Toxin. Vero cells, Shiga toxin protein synthesis inhibition reporter. inhibition, % at 38.7 µM. hit rate 9.2% among 290,000. AID 2315, 2010; in the data active means inhibition mostly above about 28%, no sharp cut-off; inactive means mostly below about 43%; further: 0% is about no effect
# CHX counter: Cycloheximide Counterscreen for Small Molecule Inhibitors of Shiga Toxin. max response, %. cell reporter, cycloheximide protein synthesis inhibition counterscreen. hit rate 12% among 300,000; in the data active means max response mostly above about 13%, no sharp cut-off; inactive means mostly below about 14%; further: read at 38.3 µM for the half of the compounds with a filed dose; 0% is about no effect
# Pf growth 48h: Primary qHTS for delayed death inhibitors of the malarial parasite plastid, 48 hour incubation. P. falciparum luciferase growth in erythrocytes, 48 h. Potency, µM (series often up to 28.7 µM), inactives show top-dose activity change, negative = inhibition, most hits filed as inhibitors. hit rate 5.9% among 310,000; further: potency means the concentration at half of the fitted maximal effect; on the % scale 0 is the no-effect control and ±100 the full control effect
#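 Firefly luciferase activity from engineered P. falciparum reports growth; inhibitors lower the luminescent signal. Cultures contained 2% hematocrit erythrocytes at 0.1% final parasitemia.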
# * marks the source's active call; other numbers are inactive results; ? = inconclusive; . = no result shown; ! = not confirmed by another sample; [ ] = remark or other dose. Shown are actives, neighbours in structure and some others; about 21% of the full set was active somewhere. Unless noted, the call rests on the fitted dose curve; in most records, active means well fitted inhibition curve with a large enough effect; inconclusive means small, poorly fitted or top-dose-only effect, or another doubt; inactive means no such curve, though single readings can be large or run the other way.
SMILES,Pf growth 96h,Shiga toxin inh,CHX counter,Pf growth 48h
O=C(c1ccco1)N1CCN(c2ncccn2)CC1,-10.5%,7.2,6.3,.
Cc1nn(-c2cccc(Cl)c2)c(Cl)c1/C=N/NC(=O)c1cccs1,?,58.3*,29.2*,10.4µM*
O=C(Nc1ccc(NC(=O)c2cc([N+](=O)[O-])ccc2N2CCOCC2)cc1)c1cccs1,-4.6%,-8.1,5.7,-3.5%[5.75 µM]
CCCN1Cc2cccc(C(=O)Nc3ccc(CN4CCCC4)cc3)c2C1=O,.,-9.5,-2.6,9.28µM*
COC(=O)Cc1ccc(NC(=S)N2CCCC(CO)C2)cc1 (stereo not drawn),96.7%,-23.5,-0.8,14.7µM*
O=[N+]([O-])C(=C1Nc2ccccc2N1)/C(Cl)=C(/Cl)Br,-2.6%,-6.2,-0.3,2.9%
CN(CCCNC(=O)c1cc2c(Cl)nc3ccccc3c2s1)Cc1ccccc1,?,-8.1,-0.5,3.29µM*
O=C(Nc1cc(Cl)ccc1O)c1cc(-c2ccco2)on1,3.5%,79.7*,39.8*,?
CNCC(N)C(=O)O (stereo not drawn),.,-9.9,-3.8,.
O=C(Nc1ccccc1)c1ccc(COc2ccccc2)cc1,71.0%,27.4,9.6,31.3%
COc1ccccc1C(=O)NC(=O)COC(=O)c1cc[n+]([O-])cc1,10.5%,.,.,-15.0%
O/N=C1\CCCc2c1nc(-c1ccccc1F)n2O,0.2%,17.9,1.1,29.7%
N#CCCN1CCN(C(=S)c2ccc(-c3ccc(Cl)cc3)o2)CC1,?,90.6*,27.9*,14.1%
COc1ccc(CCNS(=O)(=O)CCNC(=O)c2ccc(OC)cc2)cc1,25.9%,.,.,48.3%
COc1ccc(Nc2ccccc2NC(=O)c2ccccc2Br)cc1,2.08µM*,6.5,-0.3,1.65µM*
COc1ccc(NC(C)C(=O)Nc2cc(C(F)(F)F)ccc2N2CCOCC2)c(OC)c1 (stereo not drawn),0.0465µM*,14.8,1.7,0.117µM*
Cc1ccc(-c2nnc(NCc3nc4ccccc4[nH]3)c3ccccc23)cc1S(=O)(=O)N(C)C,?,-11.2,-1.9,13.1µM*
COC(=O)c1ccccc1NC(=O)c1noc2c1CCCC2,9.28µM*,21.2,-2.6,29.9%
COc1cc(-c2cc(C(=O)Nc3nc4ccccc4s3)c3ccccc3n2)cc(OC)c1OC,-0.4%,2.8,18.1*,-5.3%
COc1ccc(CC2(CO)CCN(S(=O)(=O)c3sccc3C)CC2)cc1,11.7µM*,-4.8,7.7,?
Cc1cccc(NC(=O)CN(C)S(=O)(=O)c2cccs2)c1,.,100.7*,15.5*,38.7%
Cn1cc(S(=O)(=O)N2CCCCC2)cc1C(=O)NCc1ccc(Cl)cc1,.,13.4,7.5,.
COCC(=O)N1CCCC(C(=O)c2ccc(-c3ccccc3)cc2)C1 (stereo not drawn),-6.5%,11.5,11.1*,-5.8%
CC(C)(C)c1nc(CN2CCCCC2)cc(CN2CCCCC2)c1O,?,-11.8,-1.8,9.28µM*
Cc1cccn2c(=O)c3cc(S(=O)(=O)c4ccc(F)cc4)c(=N)n(Cc4ccco4)c3nc12,14.7µM*,-3.7,-5.0,10.4µM*
SMILES,Pf growth 96h,Shiga toxin inh,CHX counter,Pf growth 48h
CN(CC(=O)NCc1ccccc1Cl)S(=O)(=O)c1cccs1,8.1%,30.2,14.8*,-4.5%
O=C(NCCc1c[nH]c2ccccc12)c1ccccc1,97.0%,93.6*,38.8*,13.1%
O=C(C1=C[C@@H](c2csc3ccccc23)C[C@@H](OCc2ccc(CO)cc2)O1)N1CCOCC1,?,-6.5,10.8*,?
CN(C)c1ccc(/C=N/NC(=O)c2cc(=O)[nH]c3ccccc23)cc1,27.3%,-13.5,-2.8,-0.5%
N#C/C(=C\c1cccs1)C(=O)Nc1nccs1,23.5%,65.2*,27.2*,19.7%
CCC(Oc1ccccc1)C(=O)Nc1cc(C(F)(F)F)ccc1N1CCOCC1 (stereo not drawn),1.47µM*,.,.,1.65µM*
CCOc1ccc2nc(SCC(=O)N(C)C3CCS(=O)(=O)C3)[nH]c2c1 (stereo not drawn),32.2%,-23.7,-4.0,0.0%

# Assay outcomes: PubChem BioAssay, National Center for Advancing Translational Sciences (NCATS)
